Assay outcomes: PubChem BioAssay, several laboratories
Compounds with a hit are over-represented: about 5.2% of the library has one in this group of screens.
Vif inh = HIV Vif inhibition | HEK293T cells, Vif self-association by quenched fluorescence, imaging, 24 h | AID 602346 | 0.35% of 340,000 active | inhibition, % at 7.49 µM; in the data active = inhibition above about 50%, passing the limit was not always enough
NR3A LBD binder = modulators (binders) of human NR3A ligand-binding domain; 2.5% of 340,000 active; AID 1259313; NR3A LBD differential scanning fluorimetry, Tm shift; 0% = protein alone, 100% = glycine-bound protein; Tm shift relative to glycine control, % at 25 µM;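 active = melting temperature shift of at least 10% of the positive control shift, at one fixed dose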
NadD inh = blocks S. aureus nicotinate mononucleotide adenylyltransferase. inhibition, % at 20 µM. AID 602399. 0.78% of 360,000 active. purified NadD enzyme, colorimetric absorbance read-out; in the data active = inhibition above about 26%
esBAF inh = SWI/SNF esBAF complex inhibition; mouse ES cells, Bmi1-luciferase knock-in reporter, 24 h; 100% = twice the neutral-well signal; reporter increase, % at 12.5 µM; 2% of 350,000 active; AID 602393; in the data active = activation above about 40%;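 also: 0% = median of the plate's neutral control wells and 100% = double that signal; a rise in the Bmi1 reporter signal indicates esBAF inhibition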
SKN-1 block = blocks SKN-1 activity in C. elegans; C. elegans VP596 Pgst-4::GFP/RFP ratio, acrylamide-induced, 24 h; inhibition, % at 21.8 µM; 0.49% of 360,000 active;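 active = interference check ratio from 0.5 to 1.5 plus GFP to RFP signal ratio inhibition reaching or exceeding a fixed threshold, cut at about 30% in these data, passing the limit was not always enough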
SMARCA2 activ = SMARCA2 function activation, primary screen; MG213 cells, MMTV-luciferase reporter, dexamethasone, overnight; activation, % at 9.1 µM; AID 652017; 1% of 370,000 active; in the data active = activation above about 7.8%;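 also: 0% = vehicle wells and 100% = reference activator wells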
Numbers without * were called inactive; x = no result shown.

SMILES	Vif inh	NR3A LBD binder	NadD inh	esBAF inh	SKN-1 block	SMARCA2 activ
COc1cc(NC(=O)c2ccc(Cl)cc2Cl)ccc1NC(=O)c1cccs1	-18.0	-1.4	-4.8	18.9	7.0	2.4
O=C1CC(c2ccco2)CC2=C1C=Nc1ccccc1N2 (stereo not given)	2.1	-0.9	-1.7	0.0	15.2	-1.9
Cc1ccc(N=C2N=C(N)c3ccccc32)cc1C	15.5	-3.7	1.3	55.2*	-31.7	3.3
C[C@@H]1CCCCO[C@H](CN(C)C(=O)CCC(F)(F)F)[C@H](C)CN([C@@H](C)CO)C(=O)c2cc(NS(C)(=O)=O)ccc2O1	x	x	x	8.4	x	x
N#CC(=Cc1ccccn1)c1nc(-c2ccc(Cl)cc2)cs1	102.7*	x	2.2	23.7	8.7	-0.6
CCS(=O)(=O)N1CCN(c2ccc([N+](=O)[O-])c(N3CCOCC3)c2)CC1	10.4	15.8*	-3.2	-1.8	-19.7	1.7
Cc1nc(-c2noc(-c3ccccc3Cl)n2)c(C(F)(F)F)o1	-3.1	1.2	-5.3	47.5*	7.0	0.9
CCCN1[C@H](C(=O)N2CCOCC2)[C@@H](CO)[C@@H]2Cn3c(ccc(-c4ccncc4)c3=O)[C@@H]21	x	x	x	1.2	x	x
CCn1c(C)c(C)c2cc(C(=O)N3CCN(c4ccccc4)CC3)ccc21	-0.3	-1.1	0.9	-1.7	46.2*	3.7
CCn1c(C(=O)OC)cc2c1ccn2-c1ccc(F)cc1	x	3.9	-1.0	71.3*	15.2	-0.4
COc1ccc(NC(=O)COc2nsnc2N2CCOCC2)cc1	-1.6	-0.3	-2.5	x	1.9	-3.0
COc1ccc(NC(=O)Nc2cccc3c2O[C@@H](CN(C)S(C)(=O)=O)[C@@H](C)CN([C@@H](C)CO)C3=O)cc1	x	x	x	3.4	x	x
CO[C@H]1CN(C)C(=O)c2ccc(NS(C)(=O)=O)cc2OC[C@H](C)N(CCC(F)(F)F)C[C@@H]1C	x	x	x	-5.2	x	x
c1coc(-c2nc(-c3ccco3)c(-c3ccco3)nc2-c2ccco2)c1	x	-26.7	46.2*	-2.4	2.3	0.1
CC(C)(C)NC(=O)CSc1nc(O)cc(=O)n1-c1ccccc1	94.1*	-1.2	-0.9	-3.3	3.1	1.2
O=C1COc2ccc(S(=O)(=O)N3CCN(c4ccccc4F)CC3)cc2N1	14.0	11.9*	-8.9	2.0	10.9	-2.7
N#Cc1ccccc1NC(=O)Nc1ccc(Cl)cc1	1.0	-1.5	-8.7	7.4	0.0	2.4
Fc1ccc(-c2nc3c4ccccc4ccn3c2Cc2ccsc2)cc1	x	x	1.2	23.3	21.5	-0.7
N/C(=N\OC(=O)COc1ccccc1)c1ccccn1	-0.9	0.5	3.2	49.4*	2.2	5.1
O=c1oc2cc(O)ccc2s1	-3.0	1.8	4.9	-1.8	9.5	-0.9
CCCCSc1nnc(-c2ccc(OC)cc2)n1C	13.1	0.2	5.2	56.0*	-8.9	-1.2
CCc1oc(C(=O)O)cc1CN(CC)CC	-1.2	2.3	-1.4	4.9	-28.7	-5.0
CO[C@@H]1CN(C)C(=O)c2cc(NC(=O)c3ccc(F)cc3)ccc2OC[C@H](C)N(C(C)=O)C[C@H]1C	x	x	x	-2.9	x	x
C[C@@H]1CN([C@H](C)CO)C(=O)c2cc(NC(=O)Nc3ccc(C(F)(F)F)cc3)ccc2O[C@H]1CN(C)S(=O)(=O)c1ccc(Cl)cc1	x	19.4*	29.4	2.3	5.1	-1.4
COc1c(O)cc2oc(-c3ccc(O)cc3)cc(=O)c2c1O	8.6	8.3	-1.4	-0.4	9.9	7.3
CC(C)c1ccc(NC(=O)c2ccccc2NC(=O)C2CCCCC2C(=O)O)cc1 (stereo not given)	-7.0	0.1	3.4	64.4*	-9.0	5.9
CC1CCN(S(=O)(=O)c2nnc(NC(=O)c3cccc([N+](=O)[O-])c3)s2)CC1	4.9	10.6*	16.1	-5.8	12.7	x
O=C(CSc1nc2[nH]ncc2c(=O)[nH]1)Nc1ccccc1F	-10.3	14.1*	0.4	x	1.1	-2.8
